PubChem BioAssay (NCI)
About 83,000 compounds went through this panel and 20% of them were active in at least one assay; those are over-represented in the sample as a whole.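 Note: values are percent growth. 100 is the growth of untreated cells, values between 100 and 0 indicate rising inhibition; between -100 and 0 indicates cell death.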 Values without a mark were called inactive. The source made the active and inactive calls. Rule for the calls: active = growth percent below 10; inactive = the rest.

Tests used:
Test in all cases: NCI-60 one-dose screen, 48 h (100 = growth as untreated, 0 = no growth, -100 = all killed)
Conditions in all cases: 10 µM unless noted
[1] = test system: NCI-H23 lung
[2] = test system: NCI-H226 lung
[3] = test system: NCI-H322M lung
[4] = test system: HOP-62 NSCLC
[5] = test system: NCI-H460 lung
[6] = test system: HOP-92 NSCLC
[7] = test system: NCI-H522 lung
[8] = test system: A549/ATCC NSCLC
[9] = test system: 786-0 renal
[10] = test system: COLO 205 colon
[11] = test system: DU-145 prostate
[12] = test system: K-562 leukemia
[13] = test system: MALME-3M melanoma
[14] = test system: MDA-MB-231 breast
[15] = test system: RXF 393 renal
[16] = test system: SF-268 CNS
[17] = test system: SF-295 CNS
[18] = test system: SF-539 CNS
[19] = test system: UACC-257 melanoma
[20] = test system: M14 melanoma

Row | Structure (SMILES) | growth [1] | growth [2] | growth [3] | growth [4] | growth [5] | growth [6] | growth [7] | growth [8] | growth [9] | growth [10] | growth [11] | growth [12] | growth [13] | growth [14] | growth [15] | growth [16] | growth [17] | growth [18] | growth [19] | growth [20]
1 | CCOC(=O)c1ccc2nc(-c3c(C)nn(-c4ccccc4)c3N3CCOCC3)[nH]c2c1 | 95.2% | 73.3% | 102% | 85.6% | 97% | 79.8% | 87.2% | 94.5% | 104% | 114% | 105% | 91.2% | 98.7% | 69.9% | 92.1% | 94.3% | 96.2% | 95.8% | 106% | 89.3%
2 | O=C(CCN1CCCCC1)c1ccc(Cl)cc1 | 110% | 94.6% | 99.9% | 100% | 97.8% | 83.1% | 95.8% | 109% | 103% | 107% | 106% | 118% | 105% | 104% | 113% | 104% | 94.2% | 99.9% | 108% | 107%
3 | COc1ccc(C2=C(c3cn(C)c4ccccc34)C(=O)OC2)cc1OC | 54.6% | 70.3% | 65.5% | 31.5% | 29.6% | 16.4% | 13.3% | 42.3% | 41.2% | 12.6% | 48.7% | 18% | 35.4% | 49.8% | -7.01% (active) | 52.1% | 23% | -12.2% (active) | 79.7% | 50%
4 | COc1cc(Cl)cc(-c2nn(C(=O)NS(=O)(=O)c3ccccc3)cc2-c2ccncc2)c1 | 90.4% | 69.3% | 96% | 68.6% | 107% | 47.7% | 82.5% | 78.5% | 70.9% | 69.7% | 82.5% | 86.3% | 96.4% | 62.6% | 79.2% | 81.1% | 97.9% | 48.2% | 110% | 86.4%
5 | CC1(C)S[C@@H]2[C@H](NC(=O)[C@H](C(=O)O)c3cccs3)C(=O)N2[C@H]1C(=O)O | 102% | 105% | 108% | 105% | 113% | 122% | 75.8% | 102% | 97.1% | 111% | 123% | 105% | 103% | 126% | 116% | 110% | 98.4% | 100% | 96.2% | 102%
6 | CC(C)[C@H]1CCC2=C3CC[C@]45OC(=O)[C@@]6(CCC(C)(C)C[C@H]64)CC[C@@]5(C)[C@]3(C)CC[C@@]21C | 54.4% [100 µM] | 68.4% [100 µM] | 94.5% [100 µM] | 76.3% [100 µM] | 71.8% [100 µM] | 19.9% [100 µM] | 55.7% [100 µM] | 67.1% [100 µM] | 69.3% [100 µM] | 97% [100 µM] | 83.3% [100 µM] | 45.3% [100 µM] | 91.6% [100 µM] | 61.2% [100 µM] | 78.6% [100 µM] | 75.6% [100 µM] | 88.7% [100 µM] | 71.6% [100 µM] | 77.1% [100 µM] | 86.3% [100 µM]
7 | COc1ncc(-c2ccc3nccc(C#CCCCCC(=O)NO)c3c2)cc1NS(=O)(=O)c1ccc(F)cc1F | 29.6% | 9.85% (active) | 7.5% (active) | 4.48% (active) | 6.53% (active) | -27.7% (active) | -21.7% (active) | -12.7% (active) | -14.5% (active) | -44.5% (active) | 12.4% | 17.3% | -40.5% (active) | -11.8% (active) | -56.6% (active) | -11.6% (active) | -9.35% (active) | -45.7% (active) | -16.4% (active) | -48.7% (active)
8 | C=C(C)[C@@H]1CC[C@]2(C(=O)OC)CC[C@]3(C)[C@H](CC[C@@H]4[C@@]5(C)CC/C(=N\OCCC(=NCCC#N)NOCCC#N)C(C)(C)[C@@H]5CC[C@]43C)[C@@H]12 | 21.8% [100 µM] | 2.42% [100 µM] (active) | 46.1% [100 µM] | 32.5% [100 µM] | 4.22% [100 µM] (active) | -15% [100 µM] (active) | 13.4% [100 µM] | 15.8% [100 µM] | -11.5% [100 µM] (active) | 17.6% [100 µM] | 27.5% [100 µM] | 5.42% [100 µM] (active) | 25.3% [100 µM] | 5.09% [100 µM] (active) | -43.1% [100 µM] (active) | 29.1% [100 µM] | 36.6% [100 µM] | -2.29% [100 µM] (active) | 8.82% [100 µM] (active) | 26.6% [100 µM]
9 | N/C(=N\c1nc2ccccc2[nH]1)NC(=O)Cc1cccc2ccccc12 | 76.5% | 88.7% | 85.3% | 108% | 84.4% | 64.6% | 63.7% | 69.7% | 70.4% | 90.6% | 92.8% | 107% | 68.3% | 84.6% | 92% | 86.5% | 98.7% | 91.3% | 6.29% (active) | 107%
10 | O=C(N/N=C/c1ccc([N+](=O)[O-])cc1)c1ccc(Br)o1 | 95.5% | 100% | 129% | 119% | 105% | 101% | 88.5% | 92.7% | 91.7% | 116% | 126% | 114% | 106% | 113% | 90.3% | 111% | 83% | 97.8% | 107% | 107%
11 | COc1ccc2c(c1)C(C)Cc1c(Cl)ncnc1N2C (stereo not given) | 7.68% (active) | -3.41% (active) | 36.1% | 11.8% | 16.6% | 6.91% (active) | -49.9% (active) | 15% | 7.84% (active) | -66% (active) | 35.3% | 9.21% (active) | 41.4% | -45.3% (active) | -8.62% (active) | 10.5% | 15.2% | 28% | 13.6% | 12.1%
12 | Clc1ccc2nc(-c3ccc(-c4ccc(/C=N/NC5=NCCN5)cc4)s3)cn2c1 | 106% | 94.9% | 98.3% | 98.6% | 100% | 76.5% | 106% | 99.9% | 95.5% | 107% | 101% | 4.14% (active) | 94.3% | 96.3% | 82.5% | 94.2% | 97.2% | 83.1% | 101% | 97.7%
13 | CC1=CC[C@@H]2C(C)(C)C(=O)CC[C@@]2(C)[C@@H]1COc1ccc2ccc(=O)oc2c1 | 83% | 43.8% | 89.3% | 97.5% | 89.2% | 73.9% | 53.6% | 62.2% | 89.9% | 71.1% | 88.3% | 60.1% | 78% | 89.4% | 68.6% | 86.4% | 69% | 87.5% | 91.4% | 89%
